Source: PubChem BioAssay (NCI)
The panel holds about 83,000 compounds, 20% with a hit somewhere; the sample as a whole holds those more often.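 Percent growth is the endpoint: 0 to 100 indicates growth inhibition (40 means 60% inhibition), 0 means no net growth, and negative values indicate cell death.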 A number with no mark means an inactive call. The source made the active and inactive calls. Rule for the calls: active = growth percent below 10; inactive = the rest.

What follows are compounds tested on DU-145 prostate (assay: NCI-60 one-dose screen, 48 h (100 = growth as untreated, 0 = no growth, -100 = all killed)). Settings: 10 µM unless noted.
In the case of `CC[C@H](C)[C@H](N)C(=O)O`, the growth is reported as 106%. With `COc1ccc2c(c1)sc1nc(-c3ccccc3)c(-c3cccc4ccccc34)n12` the growth was 18.9%. `Cc1ccc(C)c(NC(=O)c2sc3c(=O)[nH]cnc3c2C)c1` showed a growth of 108%. `Cc1ccncc1NC=O` gave a growth of 113%. `COc1ccc(/C(C)=N/NC(=O)CSc2nc3ccccc3c(=O)n2CCc2ccc(S(N)(=O)=O)cc2)cc1` was tested, and the growth was 1.74% (active). Compound `COC(=O)OC1C(O[C@H]2C[C@H]3[C@@H]4CC=C5C[C@@H](O)CC[C@]5(C)[C@H]4CC[C@]3(C)[C@H]2[C@H](C)C(=O)CCC(C)C)OCC(O)C1OC1OCC(O)C(O)C1OC(=O)c1ccc(OC)cc1` (some centres undefined) has a growth of 34.8%. `O=C1CCCN1C1CCN2CCCc3cccc1c32` (centres undefined) was tested, and the growth was 119%. `CC1OC(n2c3ccccc3c3c4c(c5c6ccccc6[nH]c5c32)C(=O)N(CCN[C@H]2CCC[C@@H]2N)C4=O)CC(O)C1O` (some centres undefined) was tested, and the growth was 44.5%. For `COc1ccc2[nH]cc(C3(c4c[nH]c5ccc(OC)cc45)C(=O)Nc4ccc(F)cc43)c2c1`, the growth was 81.2%. `c1cc2c(cc1-c1cnc3nonc3n1)OCO2` showed a growth of 103%. For `Nc1c(C(=O)Nc2cccc(Cl)c2)sc2nc3c(cc12)C(=O)CCC3`, the growth was 11.6%. `O=C(Nc1ccc(Br)cc1)c1ccc(Cl)c(Cl)c1` showed a growth of 34.7%. In the case of `O=C(CSc1nc2c(n1Nc1ccccc1)-c1ccccc1SC2)Nc1nccs1`, the growth is reported as 105%. In the case of `COc1ccc(-c2nc3c(c(-c4ccc(Cl)cc4)nn3-c3ccccc3)c(-c3ccc(O)cc3)c2C#N)cc1`, the growth is reported as 51.6%. With `c1csc(-c2cnc3nonc3n2)c1` the growth was 108%. Compound `CC1(C)CC(=O)c2cc3c(N)c(C(=O)Nc4ccc(Cl)cc4)sc3nc2C1` has a growth of 103%. Work on `CN1C(=O)C(C(=O)/C=C/c2ccccc2C(=O)O)C(=O)N(C)C1=O` yielded a growth of 111%. For `CC(NC(=O)c1ccccc1)C(=O)Nc1ccccc1` (centres undefined), the growth was 118%. `CN1CCC2(CC1)N=C(SCC(=O)Nc1cnc3ccccc3c1)C(c1ccc(Br)cc1)=N2` showed a growth of 21.8%. In the case of `CSc1nc(N)c2[nH]c(-c3cc4ccccc4[nH]c3=O)nc2n1`, the growth is reported as 72.6%. For `C=CC(=O)N1CN(C(=O)C=C)CN(C(=O)C=C)C1`, the growth was 77%. `CC(C)(C)[Si](C)(C)OC1[C@@H](O[Si](C)(C)C(C)(C)C)[C@@H](CNC(=O)NC(=O)NC(=O)CCl)O[C@H]1n1cnc2c(NC(=O)Nc3ccccc3)ncnc21` (some centres undefined) gave a growth of 87.5%. Compound `CCCCCCCC/C=C/CCCCCCCC1=NC(C)(C)CN1c1ccccc1` has a growth of 97.2%. Work on `CCCCCCCCN(CCCCCCCC)C(=O)CCl` yielded a growth of 110%. Work on `COc1cc(OC)c(Cl)cc1N` yielded a growth of 114%. `CNC(=O)c1c(NC(=O)c2ccc(C(C)C)cc2)sc2c1CCC(=O)C2` showed a growth of 23.4%. In the case of `COc1nccc2c(Sc3ccccc3)nc(N)nc12`, the growth is reported as 104%. With `Nc1c(C(=O)Nc2ccccc2)sc2nc3c(cc12)C(=O)CCC3` the growth was 0.618% (active). In the case of `CCC(=O)NC1=C(Cl)C(=O)C(NC(=O)CC)=C(Cl)C1=O`, the growth is reported as 44.3%. For `CCCCCCCCCCCCC1CCC(=O)O1` (centres undefined), the growth was 104%. Work on `CCN1C(=O)N(CC)C2C1NC(=O)N2/N=C/C=C/c1ccccc1` (centres undefined) yielded a growth of 68.1%. Work on `CN(C)CCCN1c2ccccc2CCc2ccccc21` yielded a growth of 113%. Work on `CC(CN1CCN(CC(C)Nc2ccnc3cc(Cl)ccc23)CC1)Nc1ccnc2cc(Cl)ccc12` (centres undefined) yielded a growth of 30%. Compound `S=C(S)Oc1cccc2cccnc12` has a growth of 105%. For `CCn1c(Cc2ccccc2Nc2c(Cl)cccc2Cl)nnc1SCC(=O)Nc1cccc(OC)c1`, the growth was 94%. With `CCc1onc(-c2ccc(OC)cc2)c1-c1ccccc1OCCN(CC)CC` the growth was 96.7%. With `COc1ccc(-c2cc(-c3ccc(OC)cc3)c3sc(=O)[nH]c3n2)cc1` the growth was 107%. `COc1ccc2nc3ccccc3c(NCc3ccc(C)cc3)c2c1` gave a growth of 21.6%. `CS(=O)(=O)c1ccc(C(=O)Nc2ccc(Cl)c(-c3ccccn3)c2)c(Cl)c1` gave a growth of 24.7%.
